We go through 21 compounds from PubChem BioAssay (NCI).

Among the test systems are SR leukemia; RPMI-8226 leukemia; OVCAR-8 ovarian; OVCAR-5 ovarian; OVCAR-4 ovarian; SK-OV-3 ovarian; IGROV1 ovarian; OVCAR-3 ovarian; HS 578T breast; NCI/ADR-RES ovarian.
What all share (assay): NCI-60 one-dose screen, 48 h (100 = growth as untreated, 0 = no growth, -100 = all killed)
Conditions in all cases: 10 µM unless noted

This is part of a sample that, as a whole, favours compounds with a hit. Of some 83,000 tested, about 20% had one in any assay.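 Activity criterion: percent growth below 10, measured after cells in 96-well plates were exposed to a single compound concentration for 48 hours.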 Values without a mark were called inactive. The source made the active and inactive calls.

For `CC(C)(C)CC(C)(C)Nc1c(-c2ccc3c(c2)OCO3)nc2cnccn12`, the growth in the assay on SR leukemia is 73.1%; in the assay on RPMI-8226 leukemia, 69.7%; in the assay on OVCAR-8 ovarian, 95.1%; with OVCAR-5 ovarian, 91.2%; in the assay with OVCAR-4 ovarian, 86.9%; in the assay on SK-OV-3 ovarian, 92%. The growth in the assay on IGROV1 ovarian was 72.1%; in the assay with OVCAR-3 ovarian it was 92.5%; with HS 578T breast, 88.5%; in the assay on NCI/ADR-RES ovarian it was 87.7%.

Consider `C=C(C)[C@@H]1CC[C@]2(C=O)CC[C@]3(C)[C@H](CC[C@@H]4[C@@]5(C)CCCNC(C)(C)[C@@H]5CC[C@]43C)[C@@H]12`, for which the growth in the assay with SR leukemia was -31.4% (active); in the assay on RPMI-8226 leukemia it was 12.3%; in the assay on OVCAR-8 ovarian it was 90.9%; in the assay with OVCAR-5 ovarian, 93.3%; in the assay with OVCAR-4 ovarian, 82.3%; in the assay with SK-OV-3 ovarian, 106%. Besides, the growth with IGROV1 ovarian was 50.8%; with OVCAR-3 ovarian, 77.5%; in the assay with HS 578T breast, 89.1%; in the assay on NCI/ADR-RES ovarian it was 85.3%.

In the case of `CCCCOc1ccc(/C=N/Nc2cc(C)nc3ccc(Cl)cc23)cc1`, the growth in the assay on SR leukemia was -20.8% (active); with RPMI-8226 leukemia, -31.6% (active); with OVCAR-8 ovarian, -58.5% (active); in the assay with OVCAR-5 ovarian, 88.9%; in the assay on OVCAR-4 ovarian, 5.29% (active); in the assay on SK-OV-3 ovarian, 79.5%. For the same compound, the growth in the assay on IGROV1 ovarian was -71.6% (active); with OVCAR-3 ovarian it was -76.7% (active); in the assay with HS 578T breast it was 47.7%; with NCI/ADR-RES ovarian, 58.7%.

Regarding `Nc1ccccc1NC(=O)c1ccc(CN2CCC/C(=C\c3cccc(Cl)c3)C2=O)cc1`, the growth was 10.4% in the assay with SR leukemia; -18.7% (active) with RPMI-8226 leukemia; 10.2% in the assay on OVCAR-8 ovarian; 36.7% with OVCAR-5 ovarian; 33.7% with OVCAR-4 ovarian; 13.1% in the assay on SK-OV-3 ovarian. Moreover, the growth in the assay on IGROV1 ovarian was 17.8%; with OVCAR-3 ovarian it was 5.7% (active); with HS 578T breast it was 43.1%; in the assay on NCI/ADR-RES ovarian, 5% (active).

For the compound `COc1cccc(C(Cc2ccccc2)Nc2ccccc2)c1OC` (stereo not given), the growth was 102% in the assay on SR leukemia; 89.7% with RPMI-8226 leukemia; 99% with OVCAR-8 ovarian; 103% in the assay on OVCAR-5 ovarian; 98.1% in the assay with OVCAR-4 ovarian; 91.3% with SK-OV-3 ovarian. Besides, the growth in the assay with IGROV1 ovarian was 86.8%; in the assay with OVCAR-3 ovarian, 98.4%; in the assay on HS 578T breast it was 106%; in the assay with NCI/ADR-RES ovarian it was 98.2%.

On to `COc1ccc(CC(C)=C(c2ccc(OCCN(C)C)cc2)c2ccc(OCCN(C)C)cc2)cc1`, for which the growth is -13.2% (active) with SR leukemia; 56.2% in the assay with RPMI-8226 leukemia; 86% in the assay on OVCAR-8 ovarian; 86.8% in the assay with OVCAR-5 ovarian; 90.1% with OVCAR-4 ovarian; 85.7% with SK-OV-3 ovarian. Moreover, the growth with IGROV1 ovarian is 74.6%; with OVCAR-3 ovarian, 83.8%; with HS 578T breast, 74.6%; in the assay with NCI/ADR-RES ovarian, 86.4%.

Turning to `O=S(=O)(NCCCNc1nccc(-c2c(-c3ccccc3)nc3occn23)n1)c1ccc(Cl)cc1`, the growth was 60.9% in the assay with SR leukemia; 71.2% in the assay on RPMI-8226 leukemia; 74.4% in the assay on OVCAR-8 ovarian; 127% in the assay on OVCAR-5 ovarian; 103% with OVCAR-4 ovarian; 83% with SK-OV-3 ovarian. Moreover, the growth was 75.7% in the assay on IGROV1 ovarian, 104% in the assay with OVCAR-3 ovarian, 96.7% in the assay with HS 578T breast and 87.8% in the assay with NCI/ADR-RES ovarian.

On to `CCC(=O)c1ccc(O)c(OC)c1`, for which the growth with SR leukemia was 108%; in the assay with RPMI-8226 leukemia it was 93.7%; in the assay on OVCAR-8 ovarian, 99.4%; with OVCAR-5 ovarian it was 107%; with OVCAR-4 ovarian, 107%; in the assay on SK-OV-3 ovarian, 122%. Further, the growth is 102% with IGROV1 ovarian, 110% with OVCAR-3 ovarian, 95.7% in the assay with HS 578T breast and 104% with NCI/ADR-RES ovarian.

As to `CCN(CC)CCCCCCNc1cc(OC)cc2cccnc12`, the growth with SR leukemia is -51.2% (active); in the assay on RPMI-8226 leukemia, -8.8% (active); with OVCAR-8 ovarian it was 20.7%; in the assay on OVCAR-5 ovarian, 97.7%; with OVCAR-4 ovarian, 44.6%; in the assay on SK-OV-3 ovarian it was 101%. Further, the growth with IGROV1 ovarian is 88.8%; with OVCAR-3 ovarian it was -44.2% (active); in the assay with HS 578T breast it was 92.5%; in the assay with NCI/ADR-RES ovarian, 82.9%.

Consider `Cc1ccc2[nH]c(=O)cc(-n3nncc3COc3ccc(C=O)cc3)c2c1`, for which the growth in the assay with SR leukemia was 102%; in the assay with RPMI-8226 leukemia, 102%; in the assay on OVCAR-8 ovarian, 107%; with OVCAR-5 ovarian, 101%; with OVCAR-4 ovarian, 104%; in the assay with SK-OV-3 ovarian, 107%. Moreover, the growth is 106% in the assay with IGROV1 ovarian, 102% with OVCAR-3 ovarian, 96.7% with HS 578T breast and 109% in the assay on NCI/ADR-RES ovarian.

`O=C1Nc2c(ccc(Cl)c2Cl)/C1=C/c1ccc([N+](=O)[O-])cc1`: the growth in the assay with SR leukemia is 69.7%; with RPMI-8226 leukemia, 90.1%; in the assay with OVCAR-8 ovarian, 95.1%; with OVCAR-5 ovarian, 98.1%; in the assay with OVCAR-4 ovarian it was 100%; in the assay with SK-OV-3 ovarian it was 93.8%. The growth with IGROV1 ovarian is 98.6%; with OVCAR-3 ovarian, 108%; with HS 578T breast, 100%; in the assay with NCI/ADR-RES ovarian it was 93.9%.

In the case of `COc1ccccc1/C=N/NC1=NC2C(N1)N(C)C(=O)N2C` (stereo not given), the growth with SR leukemia was 110%; with RPMI-8226 leukemia, 119%; in the assay on OVCAR-8 ovarian, 103%; in the assay with OVCAR-5 ovarian, 102%; with OVCAR-4 ovarian, 106%; in the assay with SK-OV-3 ovarian, 95.4%. Besides, the growth in the assay with IGROV1 ovarian is 96.4%; in the assay on OVCAR-3 ovarian, 107%; in the assay with HS 578T breast, 95.1%; in the assay with NCI/ADR-RES ovarian, 105%.

In the case of `COc1ccc(C2=NN(C(C)=O)C(c3cn(Cc4ccc(Cl)cc4)c4ccccc34)C2)cc1` (stereo not given), the growth with SR leukemia was 66.2%; in the assay with RPMI-8226 leukemia, 50%; in the assay with OVCAR-8 ovarian, 78.3%; in the assay on OVCAR-5 ovarian, 79.6%; in the assay with OVCAR-4 ovarian, 70.1%; in the assay with SK-OV-3 ovarian, 90.1%. Moreover, the growth was 77.5% with IGROV1 ovarian, 78.1% in the assay with OVCAR-3 ovarian, 75.9% in the assay with HS 578T breast and 75% in the assay on NCI/ADR-RES ovarian.

On to `N/C(=N\N=C\c1cc2ccccc2[nH]1)N/N=C/c1cc2ccccc2[nH]1`, for which the growth is 6.87% (active) in the assay on SR leukemia; 88.2% with RPMI-8226 leukemia; 97.4% with OVCAR-8 ovarian; 109% in the assay on OVCAR-5 ovarian; 83% in the assay on OVCAR-4 ovarian; 88.6% in the assay on SK-OV-3 ovarian. Moreover, the growth is 64.4% in the assay with IGROV1 ovarian, 93.9% with OVCAR-3 ovarian, 90.3% with HS 578T breast and 100% with NCI/ADR-RES ovarian.

On to `N#CC1=C(N)Oc2c(ccc3ccccc23)C1c1ccc([N+](=O)[O-])cc1` (stereo not given), for which the growth was 20.2% in the assay on SR leukemia; 89.5% in the assay with RPMI-8226 leukemia; 93.3% with OVCAR-8 ovarian; 95.7% with OVCAR-5 ovarian; 90.8% in the assay with OVCAR-4 ovarian; 80% in the assay on SK-OV-3 ovarian. Moreover, the growth in the assay with IGROV1 ovarian is 50.4%; in the assay on OVCAR-3 ovarian, 76.5%; in the assay on HS 578T breast, 87.5%; in the assay on NCI/ADR-RES ovarian it was 52.8%.

On to `COc1cc(COC(=O)CCCCC[P+](c2ccccc2)(c2ccccc2)c2ccccc2)c(OC)c2c1OCO2`, for which the growth in the assay with SR leukemia was 0.217% (active); in the assay with RPMI-8226 leukemia, -23.1% (active); with OVCAR-8 ovarian, 64.4%; with OVCAR-5 ovarian, 76.9%; in the assay on OVCAR-4 ovarian it was 41.2%; with SK-OV-3 ovarian, 76.6%. For the same compound, the growth was 28.6% in the assay with IGROV1 ovarian, 48.7% in the assay on OVCAR-3 ovarian, 70.8% in the assay with HS 578T breast and 104% in the assay with NCI/ADR-RES ovarian.

In the case of `COc1ccc(C2CC(c3cccc(Nc4ccncc4)c3)=NN2c2ccc(Cl)cc2)cc1` (stereo not given), the growth in the assay with SR leukemia was 1.94% (active); in the assay on RPMI-8226 leukemia, 0.0835% (active); in the assay with OVCAR-8 ovarian it was -23.4% (active); in the assay with OVCAR-5 ovarian, 74.1%; in the assay with OVCAR-4 ovarian it was 37.7%; in the assay on SK-OV-3 ovarian, 63.9%. The growth in the assay on IGROV1 ovarian is 23%; in the assay with OVCAR-3 ovarian, 39.6%; with HS 578T breast it was 60.7%; in the assay with NCI/ADR-RES ovarian, 62.3%.

As for `CC(C)CCSc1nc(NNC(N)=O)c(C#N)c(-c2ccccc2)n1`, the growth in the assay with SR leukemia is 105%; in the assay with RPMI-8226 leukemia it was 99.4%; with OVCAR-8 ovarian, 104%; with OVCAR-5 ovarian it was 97.8%; in the assay on OVCAR-4 ovarian, 113%; in the assay on SK-OV-3 ovarian it was 107%. Moreover, the growth is 103% in the assay on IGROV1 ovarian, 108% in the assay with OVCAR-3 ovarian, 112% with HS 578T breast and 102% in the assay on NCI/ADR-RES ovarian.

Turning to `CCCCCCCCCCCCCCCC(=O)OC[C@@]1(O)C[C@@]23CC[C@@H]4C(C)(C)[C@H](O)CC[C@@]4(C)[C@@H]2CC[C@H]1C3`, the growth in the assay on SR leukemia is 98.2%; with RPMI-8226 leukemia, 102%; in the assay with OVCAR-8 ovarian, 108%; in the assay on OVCAR-5 ovarian it was 106%; in the assay on OVCAR-4 ovarian it was 113%; with SK-OV-3 ovarian it was 97.1%. In addition, the growth is 117% with IGROV1 ovarian, 107% with OVCAR-3 ovarian, 100% in the assay on HS 578T breast and 106% in the assay with NCI/ADR-RES ovarian.

As for `CCN(CC)CCCC(Nc1c2ccc(Cl)cc2nc2ccc(OC)cc12)c1ccc(Cl)cc1` (stereo not given), the growth is -32.9% (active) in the assay on SR leukemia; -18.6% (active) with RPMI-8226 leukemia; -37.7% (active) with OVCAR-8 ovarian; 33.7% in the assay on OVCAR-5 ovarian; 20.3% in the assay on OVCAR-4 ovarian; 64.9% with SK-OV-3 ovarian. Moreover, the growth with IGROV1 ovarian was -15.3% (active); with OVCAR-3 ovarian it was -17.6% (active); with HS 578T breast, -47.7% (active); in the assay on NCI/ADR-RES ovarian, -13.3% (active).

For the compound `O=C(OCc1nc2nc(Cl)nc(N3CCOCC3)c2[nH]1)n1ccnc1`, the growth in the assay with SR leukemia was -14.2% (active); in the assay with RPMI-8226 leukemia, -35.7% (active); in the assay with OVCAR-8 ovarian, -44.9% (active); in the assay with OVCAR-5 ovarian, 22.3%; with OVCAR-4 ovarian, -38.3% (active); in the assay on SK-OV-3 ovarian it was 46.2%. The growth in the assay on IGROV1 ovarian was 2.36% (active); in the assay on OVCAR-3 ovarian, -84.9% (active); in the assay on HS 578T breast it was 5.43% (active); in the assay with NCI/ADR-RES ovarian it was 6.27% (active).
